Results as given in PubChem BioAssay AID504834 (National Center for Advancing Translational Sciences (NCATS), 2011).
Screen size: about 320,000 compounds; about 22,000 (6.9%) were called active. About 27% were inconclusive and are not listed. Calls come from the whole dose curve; as a rule, active = well fitted inhibition curve with a large enough effect; inconclusive = small, poorly fitted or top-dose-only effect, or another doubt; inactive = no such curve, though single readings can be large or run the other way. Many of the other results were omitted from the sample, so actives are more common in it than they were.

assay: Primary qHTS for delayed death inhibitors of the malarial parasite plastid, 96 hour incubation; details: P. falciparum luciferase reporter growth; series mostly up to 28.7 µM; activity change, negative = inhibition: at the top concentration
In short: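 Erythrocytes infected with luciferase-expressing P. falciparum were dispensed at 2% hematocrit and 0.05% parasitemia (final), then incubated with compounds 96 hours at 37 C in 5% CO2. Luminescence after detection reagent addition reported growth.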
% is set by controls: 0 for no effect and ±100 for the full control effect; potency is the fitted concentration of half-maximal effect.

Row | SMILES | activity change, negative = inhibition | Potency
1 | CN(C)c1nccc(NCc2ccccc2)c1C#N | -1% (inactive) | 
2 | COc1ccc(NC(=O)C2=CC(c3ccc(OC)c(OC)c3)=NS(=O)(=O)N2C)cc1 | 4.29% (inactive) | 
3 | COc1ccccc1CC(=O)Nc1ccc(S(=O)(=O)N2CCCC2)cc1 | -1.9% (inactive) | 
4 | Nc1ccccc1C(=O)NC1CCCCNC1=O (configuration not stated) | 13.7% (inactive) | 
5 | Cc1c(Cl)cccc1NC(=S)NCC(O)c1ccccc1 (configuration not stated) | 0% (inactive) | 
6 | CCNS(=O)(=O)c1ccc(NC(=O)Nc2cccc(C(F)(F)F)c2)cc1 | 14.7% (inactive) | 
7 | CCOC(=O)c1ccccc1NC(=O)CSc1nc2ccccc2c(=O)[nH]1 | -0.129% (inactive) | 
8 | CC(C)[C@H](NC(=O)N1c2ccccc2NC(=O)[C@@H]1C(C)C)C(=O)N[C@H](C(=O)O)c1ccccc1 |  | 8.28 µM (active)
9 | CCN(CC)CCn1c2c(c(SCC(=O)Nc3nc4ccccc4s3)nc1=O)CCCC2 |  | 11.7 µM (active)
10 | COc1ccc(N2C(=O)C3CCCN3C2c2cccc(OC)c2)cc1 (configuration not stated) | 7.91% (inactive) | 
11 | COc1ccc(NC(=O)CN(C)C(=O)c2ccc(NC3CC3)c([N+](=O)[O-])c2)cc1 | -25.4% (inactive) | 
12 | COc1ccc(C(=O)CN(C(=O)c2ccc(Cl)cc2)N2C(=O)c3ccccc3C2=O)cc1 | -5.05% (inactive) | 
13 | O=C(Cc1nc2ccccc2[nH]c1=O)c1ccc(Cl)cc1 | 141% (inactive) | 
14 | N#Cc1ccc(Oc2cc(C(F)(F)F)nc(-c3ccccn3)n2)cc1 | 115% (inactive) | 
15 | NC(=O)c1c(NC(=O)CSc2nc(N)cc(=O)[nH]2)sc2c1CCCC2 | -0.481% (inactive) | 
16 | CSc1ccccc1NC(=O)c1ccc2c(c1)CCN2S(C)(=O)=O | -27.5% (inactive) | 
17 | COc1ccccc1C(=O)Nc1ccnn1C1CCN(C(=O)C(C)(C)C)CC1 | 11.3% (inactive) | 
18 | Cc1ccc(NC(=O)C2CCCN(S(=O)(=O)c3c(C)noc3C)C2)c(C)c1 (configuration not stated) | -0.795% (inactive) | 
19 | C=CCn1c(=O)c(C(=O)NCc2ccc3c(c2)OCO3)c(O)c2ccccc21 | -16.3% (inactive) | 
20 | CC(C[N+](C)(C)C)OC(N)=O (configuration not stated) |  | 9.53 µM (active)
21 | COCCn1c(CN(Cc2ccccc2)Cc2ccccc2)nc2c1c(=O)n(C)c(=O)n2C |  | 2.94 µM (active)
22 | CCc1ccc[n+](-c2nc([O-])sc2C=O)c1 | 3.32% (inactive) | 
23 | COc1ccc(-c2cc(C(=O)n3cnc4ccccc43)c3ccccc3n2)cc1 | -15.8% (inactive) | 

Row | SMILES | activity change, negative = inhibition | Potency
24 | CCCOc1cccc(C(=O)Nc2ccccc2C(=O)N2CCN(C)CC2)c1 | -9.04% (inactive) | 
25 | O=C(CNC(=O)Cc1ccccc1)N=Nc1c(O)[nH]c2ccc(Br)cc12 | 0.113% (inactive) | 
26 | O=C(/C=C/c1ccccc1Cl)Nc1ccc(S(=O)(=O)Nc2ncccn2)cc1 | 5.65% (inactive) | 
27 | Cc1ccc(C)c(NC(=O)C(OC(=O)c2ccc(C)s2)c2ccccc2)c1 (configuration not stated) |  | 2.94 µM (active)
28 | COc1ccc(N=C2SC(C(=O)Nc3ccc(F)cc3)CC(=O)N2C)cc1 (configuration not stated) | 3.01% (inactive) | 
29 | O=C(NCc1ccncc1)C1CCN(C(=O)c2cccc(Cl)c2)CC1 | 45.8% (inactive) | 
30 | CCCC(=O)Nc1ncnc2c1ncn2[C@@H]1O[C@@H]2OP(=O)(O)OC[C@H]2[C@H]1OC(=O)CCC | 4.15% (inactive) | 
31 | COCCN1C(=O)C(=O)/C(=C(/O)c2ccc(S(=O)(=O)N3CCCCC3)cc2)C1c1ccc(OC)c(OC)c1 (configuration not stated) |  | 9.28 µM (active)
32 | O=C(Nc1ccc(S(=O)(=O)N2CCCC2)cc1Cl)C1=COCCO1 | 21.5% (inactive) | 
33 | CC1CCc2c(sc3nc4n(c(=O)c23)CCS4)C1 (configuration not stated) | -29.8% (inactive) | 
34 | Cc1ccc(N2C(=O)CC(Nc3cccc4ccccc34)C2=O)cc1 (configuration not stated) | 26.3% (inactive) | 
35 | CC(=O)N1CC[n+]2c(-c3ccc([N+](=O)[O-])cc3)csc21 | -3.07% (inactive) | 
36 | COc1ccc(C2CC(c3cccs3)=NN2c2ccccc2)cc1 (configuration not stated) | 21.7% (inactive) | 
37 | COc1ccc(NS(=O)(=O)c2ccc(NC(C)=O)cc2)cc1OC | 0.482% (inactive) | 
38 | COC(=O)c1c(NC(=O)CCN2CCOCC2)sc2c1CCCC2 | 23.4% (inactive) | 
39 | COc1ccc(C)cc1NC(=S)N1CCOCC1 |  | 10.4 µM (active)
40 | CCN(C(=O)COC(=O)CCOc1cccc(C)c1)c1c(N)n(Cc2ccccc2)c(=O)[nH]c1=O | 25.4% (inactive) | 
41 | O=C(O)C1CCCN1S(=O)(=O)c1ccc(Br)cc1 (configuration not stated) | 14% (inactive) | 
42 | COc1ccc(C2CC(c3ccccc3)=NN2C(=O)c2ccc(Cl)c([N+](=O)[O-])c2)cc1 (configuration not stated) | -9.04% (inactive) | 
43 | COc1ccc(/C=C/C(=O)NC(=S)NN2CCCCC2c2cccnc2)cc1 (configuration not stated) |  | 13.1 µM (active)
44 | COc1ccc(NC(=O)CC2C(=O)NC3CCCCC3N2C(=O)c2ccc(F)cc2)cc1 (configuration not stated) | -0.568% (inactive) | 
45 | CCC(=O)N1CCc2cc(S(=O)(=O)CCC(=O)N3CCN(c4ccccc4F)CC3)ccc21 | 29.7% (inactive) | 
46 | Cc1ccc(NC(=O)CSc2nnc(CNC(=O)c3ccccc3F)o2)cc1 | 4.83% (inactive) | 

Row | SMILES | activity change, negative = inhibition | Potency
47 | O=C(Cn1c(=O)n(Cc2ccco2)c(=O)c2ccccc21)NCC1CCCO1 (configuration not stated) | 81.7% (inactive) | 
48 | C[N+](C)(CCCCCC[N+](C)(C)CCCN1C(=O)c2cccc3cccc(c23)C1=O)CCCN1C(=O)c2cccc3cccc(c23)C1=O |  | 0.233 µM (active)
49 | Cc1cc(C(=O)NCCc2ccc(Cl)cc2)c(C)o1 | 51.2% (inactive) | 
50 | COc1ccc(C(=O)NCC(c2ccco2)N2CCc3ccccc32)cc1OC (configuration not stated) | -14.9% (inactive) | 
51 | CC(=O)c1ccccc1OCc1ccc(C(=O)c2ccccc2)cc1 | -97.2% (inactive) | 
52 | CCc1ccc(C(CNc2nc(C(F)(F)F)nc3ccccc23)N(C)C)cc1 (configuration not stated) |  | 11.7 µM (active)
53 | CC1CCC(NS(=O)(=O)c2ccc3c(c2)CC(=O)N3)CC1 (configuration not stated) | -7.2% (inactive) | 
54 | O=C(CSc1cccc[n+]1[O-])c1ccc(-c2ccccc2)cc1 |  | 8.28 µM (active)
55 | CN(C(=O)CSc1nnnn1-c1ccccc1)C1CCCCC1 | 1.42% [at 5.75 µM] (inactive) | 
56 | N#CC1=C(N)N(c2ccccc2)C2=C(C(=O)CCC2)C1c1ccccc1 (configuration not stated) |  | 2.08 µM (active)
57 | O=C(O)c1cccc(N=NN2CCCCCC2)c1 | 49.7% (inactive) | 
58 | Cc1ccc2c(c1)N(C(=O)CCC(=O)NCc1cccnc1)CCO2 | 5.48% (inactive) | 
59 | Cc1ccc(S(=O)(=O)NCC(=O)N2CCOCCOCCOCCOCC2)cc1 | 12.9% (inactive) | 
60 | O=S(=O)(/C=C/c1ccccc1)N1CCNCC1 | -0.204% (inactive) | 
61 | CCC1CCC2(CC1)NC(=O)N(CC(=O)Nc1ccc(OC)cc1)C2=O (configuration not stated) |  | inactive
62 | CC(C)Nc1nnc(SCC(=O)c2c[nH]c3ccccc23)s1 |  | 10.4 µM (active)
63 | O=C(CN(C(=O)CCC(=O)Nc1nccs1)c1ccc(F)cc1)NCc1ccc2c(c1)OCO2 | 45.9% (inactive) | 
64 | CCC(C)Sc1nc2c(cnn2-c2ccc(F)cc2)c(=O)[nH]1 (configuration not stated) | 6.68% (inactive) | 
65 | COc1ccc(C(=O)C2CCCN(C(=O)c3cnsn3)C2)c(C)c1 (configuration not stated) | 12.8% (inactive) | 
66 | CCOC(=O)COc1ccc(Cl)cc1C1NC(=O)NC(C)=C1C(C)=O (configuration not stated) | -16% (inactive) | 
67 | CN(C)c1ccc2c(=O)[nH][nH]c(=O)c2c1 | -26.8% (inactive) | 
